Bioassay records from PubChem.
In the library only some 11% were active in any assay of this set; here they are far more common.
L3MBTL1 block: inhibitors of human L3MBTL1; AlphaScreen L3MBTL1–H3K9me1 peptide binding; Potency, µM (series often up to 57.1 µM), for the others: top-dose activity, negative = inhibition, actives largely listed as inhibitors; 230,000 tested, 0.66% active; AID 485360; also: potency is read from the fitted curve at half-maximal effect; % is scaled to controls: 0 for no effect and ±100 for the full control effect; nearly all actives have a fitted effect of over 60% in size
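L3MBTL1 (50 nM) pre-complexed 30 min with biotinylated H3(1-15)K9me1 peptide (75 nM), then compounds added for 30 min at room temperature; AlphaScreen streptavidin donor/nickel chelate acceptor beads (10 ug/mL final) read after 30 min dark incubation.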
BAZ2B inh: blocks human BAZ2B | Q9UIF8 | AlphaScreen BAZ2B-H3K14Ac peptide displacement | Potency, µM (series often up to 114 µM), for the others: at the highest dose activity change, negative = inhibition, actives largely listed as inhibitors | 360,000 tested, 4.4% active; also: potency is read from the fitted curve at half-maximal effect; % is scaled to controls: 0 for no effect and ±100 for the full control effect; nearly all actives have a fitted effect of over 60% in size
Target sequence (Q9UIF8 whole entry, looked up): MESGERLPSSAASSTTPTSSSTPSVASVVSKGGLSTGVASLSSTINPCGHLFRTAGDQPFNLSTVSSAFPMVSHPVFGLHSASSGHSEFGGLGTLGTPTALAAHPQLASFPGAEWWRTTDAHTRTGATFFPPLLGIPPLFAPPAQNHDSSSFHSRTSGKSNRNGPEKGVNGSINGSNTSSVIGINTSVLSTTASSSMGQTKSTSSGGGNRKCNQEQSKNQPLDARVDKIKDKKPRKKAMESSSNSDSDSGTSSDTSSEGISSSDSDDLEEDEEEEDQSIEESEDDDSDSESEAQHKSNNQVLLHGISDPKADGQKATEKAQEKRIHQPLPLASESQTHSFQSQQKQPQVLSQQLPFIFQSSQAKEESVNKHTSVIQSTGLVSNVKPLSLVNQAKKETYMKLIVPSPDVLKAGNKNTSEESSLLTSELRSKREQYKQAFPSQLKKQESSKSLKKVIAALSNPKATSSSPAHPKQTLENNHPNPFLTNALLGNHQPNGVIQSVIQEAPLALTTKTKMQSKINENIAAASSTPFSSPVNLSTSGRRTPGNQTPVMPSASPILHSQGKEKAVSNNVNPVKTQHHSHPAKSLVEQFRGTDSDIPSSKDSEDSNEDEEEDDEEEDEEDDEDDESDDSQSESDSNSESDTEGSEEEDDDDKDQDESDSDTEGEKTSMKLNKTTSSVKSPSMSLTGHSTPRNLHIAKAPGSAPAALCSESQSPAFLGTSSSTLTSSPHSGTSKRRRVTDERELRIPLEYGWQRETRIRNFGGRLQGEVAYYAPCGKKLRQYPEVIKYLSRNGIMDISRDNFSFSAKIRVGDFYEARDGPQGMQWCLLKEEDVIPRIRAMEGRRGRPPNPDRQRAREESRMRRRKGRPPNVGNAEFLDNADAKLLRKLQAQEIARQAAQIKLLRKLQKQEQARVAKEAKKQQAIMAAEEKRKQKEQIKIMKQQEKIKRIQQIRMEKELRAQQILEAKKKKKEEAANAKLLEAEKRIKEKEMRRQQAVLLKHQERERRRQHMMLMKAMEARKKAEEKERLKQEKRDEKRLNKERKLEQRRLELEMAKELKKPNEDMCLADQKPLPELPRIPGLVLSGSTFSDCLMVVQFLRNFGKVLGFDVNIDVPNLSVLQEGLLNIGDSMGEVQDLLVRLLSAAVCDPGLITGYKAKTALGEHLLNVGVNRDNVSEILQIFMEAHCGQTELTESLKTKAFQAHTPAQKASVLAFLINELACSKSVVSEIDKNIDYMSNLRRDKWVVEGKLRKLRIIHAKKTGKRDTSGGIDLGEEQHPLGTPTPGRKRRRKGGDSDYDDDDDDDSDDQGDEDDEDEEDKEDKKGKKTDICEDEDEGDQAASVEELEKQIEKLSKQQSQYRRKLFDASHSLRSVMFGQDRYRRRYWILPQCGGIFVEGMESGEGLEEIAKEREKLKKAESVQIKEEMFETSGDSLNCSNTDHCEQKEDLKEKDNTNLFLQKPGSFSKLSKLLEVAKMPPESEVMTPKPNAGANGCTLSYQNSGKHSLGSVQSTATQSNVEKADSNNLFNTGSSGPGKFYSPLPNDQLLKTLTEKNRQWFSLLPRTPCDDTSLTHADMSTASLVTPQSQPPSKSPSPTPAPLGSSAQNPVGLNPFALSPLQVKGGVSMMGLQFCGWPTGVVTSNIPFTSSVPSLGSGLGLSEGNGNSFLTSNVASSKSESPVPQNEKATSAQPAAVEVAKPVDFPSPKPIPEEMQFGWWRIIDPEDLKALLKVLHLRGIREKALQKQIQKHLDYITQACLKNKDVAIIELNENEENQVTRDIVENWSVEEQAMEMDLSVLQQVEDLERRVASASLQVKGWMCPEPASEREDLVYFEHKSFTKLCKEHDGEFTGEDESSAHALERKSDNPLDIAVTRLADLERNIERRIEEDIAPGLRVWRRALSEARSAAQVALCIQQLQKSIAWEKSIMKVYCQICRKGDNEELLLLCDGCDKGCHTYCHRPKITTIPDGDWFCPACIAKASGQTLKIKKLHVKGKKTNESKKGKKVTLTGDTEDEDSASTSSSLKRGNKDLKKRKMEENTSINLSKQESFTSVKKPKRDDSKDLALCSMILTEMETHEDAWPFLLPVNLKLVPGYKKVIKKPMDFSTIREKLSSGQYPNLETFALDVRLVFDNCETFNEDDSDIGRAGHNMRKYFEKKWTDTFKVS
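BAZ2B 50 nM plus b-H3(5-23)K14Ac 50 nM, PBS pH 7.4/0.01% Tween-20, 30 min RT; compound added (max 110 uM), 30 min RT; streptavidin donor/Ni-chelate acceptor beads 10 ug/mL final, 20 min dark; AlphaScreen read.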
PI5P4Ka inh: inhibitors of human PI5P4K alpha. PI5P4Kalpha enzyme, ADP-Glo luminescence, 60 min; hits give low values. P48426. max response, %. AID 652105. 330,000 tested, 1.2% active; active = max response of -50% or lower; inconclusive = between -30% and -50%; inactive = -30% or higher; also: value at the top dose of about 77 µM; % is scaled to controls: 0 for no effect and ±100 for the full control effect
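Reactions run in 0.038 M HEPES pH 7.4, 0.28 mM EGTA, 0.1% CHAPS and 5% DMSO, with PI5P4Kalpha, substrate, compound and 5 microM ATP final, one hour at room temperature. Readout is ADP-Glo luminescence.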
G9a block: inhibitors of human histone lysine methyltransferase G9a | Q96KQ7 | G9a H3K9 monomethylation, AlphaScreen, 2 h | Potency, µM (highest dose often 102 µM), inactives show at the highest dose activity, negative = inhibition, hits mostly inhibitors | 350,000 tested, 8.8% active | AID 504332; also: potency is read from the fitted curve at half-maximal effect; % is scaled to controls: 0 for no effect and ±100 for the full control effect; nearly all actives have a fitted effect of over 75% in size
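Using a bead-based AlphaScreen, monomethylated H3K9 product from 2 h room-temperature reactions (G9a 20 nM, peptide 500 nM, SAM 20 uM) was detected with 0.5 ug/mL rabbit anti-H3K9me1 antibody.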
HP1b chromo inh: blocks HP1-beta chromodomain binding to methylated histone tails. Potency, µM (series often up to 114 µM), without a hit: at the top dose activity change, negative = inhibition, hits mostly inhibitors. AlphaScreen HP1-beta / biotin-H3K9me3 peptide binding. AID 540317. 390,000 tested, 0.56% active; also: potency is read from the fitted curve at half-maximal effect; nearly all actives have a fitted effect of over 70% in size
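AlphaScreen: HP1-beta (50 nM) preformed 30 min with biotin-H3(1-18)K9me3 peptide (50 nM) in PBS pH 7.4, 0.01% Tween-20. Compound added for 30 min at RT, then streptavidin donor/nickel chelate acceptor beads (10 ug/mL) for 30 min.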
JMJD2A Tudor: blocks the human JMJD2A Tudor domain; 390,000 tested, 4.4% active; Potency, µM (top dose mostly 114 µM), without a hit: at the highest dose activity change, negative = inhibition, actives largely listed as inhibitors; AID 504339; AlphaScreen JMJD2A-Tudor / H3K4me3 peptide binding; O75164; also: potency is read from the fitted curve at half-maximal effect; % is scaled to controls: 0 for no effect and ±100 for the full control effect; nearly all actives have a fitted effect of over 50% in size
* = called active by the depositor; ? = inconclusive; . = no result shown; [ ] = dose if it differs, or a comment. Unless noted, calls follow the shape of the dose curve; as a rule, active = well fitted inhibition curve with a large enough effect; inconclusive = small, poorly fitted or top-dose-only effect; inactive = no such curve, though single readings can be large or run the other way.

SMILES | L3MBTL1 block | BAZ2B inh | PI5P4Ka inh | G9a block | HP1b chromo inh | JMJD2A Tudor
Cc1ccc(CNC(=O)C2CCN(c3nc4ccc(C)cc4[nH]3)CC2)cc1 | . | 11% | . | 7%[59 µM] | 37%[57 µM] | -8%
CCN(C(=O)CSc1nc2ccccc2o1)c1c(N)n(Cc2ccccc2)c(=O)[nH]c1=O | -2% | 9% | -10 | 7.1µM* | 11% | -11%
Cc1ccc(NS(=O)(=O)c2ccc(-c3ccccc3)cc2)cc1C | . | . | . | . | . | -13%
COC(=O)c1ccc(NC(=O)CN(CCc2ccccc2)S(=O)(=O)c2ccc(OC)cc2)cc1 | . | -6% | . | -4%[59 µM] | 25% | -17%
Cc1[nH]n(-c2ccccc2)c(=O)c1N=O | 7% | -28% | -3 | -8%[12.7 µM] | 23% | -12%
COc1cccc(N2CCN(C(=O)C3CCN(S(=O)(=O)c4cccc5nonc45)CC3)CC2)c1 | . | -30% | . | 0%[59 µM] | -8% | ?
Cc1ccc([N+](=O)[O-])cc1S(=O)(=O)Nc1ccc(C(=O)N(C)C)cc1 | 2% | -34% | 1 | 3% | 54% | 6%
COc1ccc(-c2nc3cnc(N4CCN(C)CC4)nc3n(Cc3ccc(F)cc3)c2=O)cc1 | . | . | . | 20%[0.501 µM] | . | .
CCc1ccccc1NC(=O)C1CCCN(C(=O)c2cnn(-c3ccccc3)c2-n2cccc2)C1 (centres undefined) | . | -14% | . | 10%[59 µM] | 13% | -13%
Cn1c2cc(C#N)sc2c2cnn(Cc3ccccc3F)c(=O)c21 | . | . | . | . | . | -13%
O=c1c2ccccc2nc(-c2ccc(Cl)cc2)n1CCCOc1ccccc1F | . | 14% | . | -36%[59 µM] | 56% | 9%
O=c1cc(CO)oc(C(Nc2ccccn2)c2ccc(F)cc2)c1O (centres undefined) | 3% | -27% | -3 | -120%[12.7 µM] | ? | 40µM*
CC(Oc1ccc(F)cc1)C(=O)Nc1cc(-c2ccc(F)c(F)c2)no1 (centres undefined) | . | -14% | . | 50%[59 µM] | 112% | -6%
CC1CCc2c(sc(NC(=O)c3cc(-c4ccc(Br)cc4)on3)c2C(N)=O)C1 (centres undefined) | . | 4% | . | -8%[59 µM] | 18% | -16%
O=C(c1ccc2c3c(cccc13)CC2)C1CCCN(Cc2ccncc2)C1 (centres undefined) | -3% | ? | 2 | ? | -8% | 56µM*
Cc1cccc(Nc2nnc(SCC(O)=C(C#N)c3nc4ccccc4[nH]3)s2)c1 | . | . | -61* | . | 10% | -12%
Cc1ccc2scc(N3CCCCC3)c(=O)c2c1 | . | ? | . | -4%[59 µM] | 4%[57 µM] | ?
Nc1cccc2c1C(=O)c1ccc(Cl)cc1C2=O | . | . | 3 | . | ? | 14µM*
COc1ccc(N2C(=O)CC(Sc3nc4ccccc4s3)C2=O)cc1OC (centres undefined) | -9% | -18% | 2 | 32µM* | 30% | -14%
COc1ccc(CNc2ncncc2-c2cccc(NS(C)(=O)=O)c2)c(OC)c1 | . | . | . | -30%[0.501 µM] | . | .
c1ccc(-c2nnc3sc(-c4ccncc4)nn23)cc1 | -11% | 2% | . | -4%[12.7 µM] | -16% | -25%
CCCN1Cc2cccc(C(=O)N3CCN(c4cc(Cl)ccc4C)CC3)c2C1=O | . | 15% | -2 | -80% | 25% | -9%
NC(=O)CN1CCN(c2nc(-c3ccc(F)cc3)cs2)CC1 | -5% | -5% | 6 | 1% | -30% | -10%[11.4 µM]
O=C(Cn1c(=O)ccc2cc(S(=O)(=O)N3CCCC3)ccc21)NCc1ccc(F)cc1 | . | -2% | . | 1%[59 µM] | 27%[57 µM] | -4%
OC(COC(c1ccc(F)cc1)c1ccc(F)cc1)CN1CCc2ccccc2C1 (centres undefined) | 0% | 45µM* | 6 | 4.5µM* | ? | 18µM*
SMILES | L3MBTL1 block | BAZ2B inh | PI5P4Ka inh | G9a block | HP1b chromo inh | JMJD2A Tudor
CC(C)(C)OC(=O)NC(Cc1ccccc1)C(O)c1ccco1 (centres undefined) | . | . | . | . | 35% | -16%
COc1ccc(Nc2c(-c3ccccn3)nc3ccc(Cl)cn23)cc1 | . | 1.6µM* | . | 40%[59 µM] | 43% | ?
C[N+]1(C2CCC3CCCC2C3O)CCCCC1 (centres undefined) | 18% | -12% | -3 | ? | 7% | 20µM*
O=C(Cc1nc2ccccc2[nH]1)c1ccc([N+](=O)[O-])cc1 | -9% | -27% | -19 | 45µM* | 18% | -27%
CCOc1ccc(NC(=O)CN2C(=O)COc3ccc(S(=O)(=O)NC4CCCC4)cc32)cc1 | . | 2% | . | 2%[59 µM] | 12% | -17%
CCCCCC(=O)NNC(=S)NC(=O)c1ccc([N+](=O)[O-])cc1 | -5% | -37% | -29 | 2.5µM* | ? | ?
COc1ccc(S(=O)(=O)n2nc(C)c(S(=O)(=O)N3CCCCC3)c2C)cc1 | . | 4% | . | 0%[59 µM] | 22%[57 µM] | ?
CC(C)C[C@H](NC(=O)C1OC1C(=O)O)C(=O)NCCCCN=C(N)N (some centres undefined) | . | . | . | -1%[59 µM] | . | .
COc1ccc(C(=O)/C=C/C(=O)N(CC(=O)NC2CCCCC2)Cc2ccccc2)c(O)c1 | 5% | ? | -19 | . | 33% | -17%
Cc1cc(C)cc(N2CCn3c2nc2c3c(=O)n(CCc3ccccc3)c(=O)n2C)c1 | . | -15% | . | -20%[59 µM] | 22% | -26%
CN(CC(=O)Nc1ccc(F)cc1)C(=O)COC(=O)C1CCN(c2ccc(C(F)(F)F)cn2)CC1 | 0% | -5% | 11 | 79µM* | 30% | -41%
O=C(N/N=C/c1ccccn1)c1ccncc1 | . | 16µM* | 2 | ? | 29% | ?
CCOC(=O)C(=O)/C(C#N)=C/Nc1ccc(F)cc1 | . | ? | -10 | 35µM* | 39% | 4%
CSC1=NSC2=NC(=O)/C(=C\c3ccc(OC(=O)c4ccco4)cc3)C(=N)N12 | . | ? | -53* | ? | 14% | -10%
CC1CN(C2CCN(C(=O)c3ccccc3Cl)CC2)CC(C)O1 (centres undefined) | -10% | ? | 6 | ? | ? | 35µM*
Fc1ccccc1N1CCN(c2nnc(C(F)(F)F)c3nnn(Cc4ccccc4)c23)CC1 | . | 4% | . | 9%[59 µM] | 41% | 6%
CC[n+]1ccc(/C=C2\Sc3ccccc3N2CCCS(=O)(=O)[O-])c2ccccc21 | -15% | 50µM* | 4 | . | ? | ?
N#Cc1c(N(CCO)CCO)nc(N)c2c(N)nc3c(c12)CC(=O)N3CC1CCCO1 (centres undefined) | 1% | -13% | -12 | . | -13%[57 µM] | -26%
CCOc1ccc(C2C=C(c3ccccc3)Nc3nnnn32)cc1 (centres undefined) | 0% | 7% | 0 | 50µM* | 65% | -7%
O=C(N/N=C/c1cc(Br)cc(Br)c1O)c1ccncc1 | 25µM* | 8.9µM* | -22 | 50µM* | 38% | 13µM*
